Experimental findings from article PMC8384837, “Expanding the binding specificity for RNA recognition by a PUF domain” are described below.

Where a chain is given by its changes, count along the chain named.

Test in all cases: yeast three-hybrid, YBZ-1, SC-Leu-His + 0.5 mM 3-AT, 4 days
What all share (conditions): tags: N-Gal4 AD-HA kept; label: inside an RPR1-promoter hybrid RNA with tandem MS2 sites; ssRNA

One assay deals with PUM1 PUF domain R3-CRC (Homo sapiens, UniProt Q14671 828-1176, Q939C). In short, it runs like this:
(§1)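 Repeat regions from input (SC-Leu) and selection (SC-Leu-His + 0.5 mM 3-AT) plates were PCR-amplified and Illumina-sequenced after four days of growth. The cells were strain YBZ-1 with a LexA–MS2 coat fusion and a HIS3 reporter, co-expressing Pumilio-1 PUF domain libraries and matching RNA elements from a centromeric plasmid. The interaction score is the log change in variant frequency from input to selection, taken in log2 with a pseudocount of 1 for absent variants.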

The target in another assay is PUM1 PUF domain R4-VPS (Homo sapiens, UniProt Q14671 828-1176, N971V;H972P;Q975S). In short, it runs like this:
as §1

Another assay deals with PUM1 PUF domain R4-SNS (Homo sapiens, UniProt Q14671 828-1176, N971S;H972N;Q975S). In short, it runs like this: as §1
In another assay the target is PUM1 PUF domain R4-VCA (Homo sapiens, UniProt Q14671 828-1176, N971V;H972C;Q975A). In short, it runs like this: as §1
Another assay concerns the target PUM1 PUF domain R5-KHI (Homo sapiens, UniProt Q14671 828-1176, C1007K;R1008H;Q1011I). The gist of the method: as §1
Another assay addresses PUM1 PUF domain R8-NWR (Homo sapiens, UniProt Q14671 828-1176, Y1123W;Q1126R). The gist of the method: as §1
A further assay deals with T1, PUM1 PUF domain R6-LWK (Homo sapiens, UniProt Q14671 828-1176, N1043L;Y1044W;Q1047K).
T1 sequence: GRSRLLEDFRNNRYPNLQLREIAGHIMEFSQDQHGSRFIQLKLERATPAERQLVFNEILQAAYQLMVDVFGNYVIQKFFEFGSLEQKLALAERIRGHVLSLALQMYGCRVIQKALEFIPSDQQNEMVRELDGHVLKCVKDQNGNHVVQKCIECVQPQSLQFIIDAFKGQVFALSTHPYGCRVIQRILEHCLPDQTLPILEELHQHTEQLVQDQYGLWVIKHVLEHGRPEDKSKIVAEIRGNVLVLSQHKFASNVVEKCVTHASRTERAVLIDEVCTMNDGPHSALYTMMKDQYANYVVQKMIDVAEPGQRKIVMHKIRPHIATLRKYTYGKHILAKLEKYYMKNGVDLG
In short, it runs like this: as §1

Another assay concerns the target T2, PUM1 PUF domain R6-VWS (Homo sapiens, UniProt Q14671 828-1176, N1043V;Y1044W;Q1047S).
T2 sequence: T1 sequence with L216V, K220S
In short, it runs like this: as §1

A further assay has as its target PUM1 PUF domain R5-NAR (Homo sapiens, UniProt Q14671 828-1176, C1007N;R1008A;Q1011R). In short, it runs like this:
as §1

The target of another assay is PUM1 PUF domain R5-KTC (Homo sapiens, UniProt Q14671 828-1176, C1007K;R1008T;Q1011C). The gist of the method:
as §1

Regarding “GGCUAGAACUAGUGGAUCCCCCGGCGCCCGGCGGCUCGAGCCCGGGUAAGUGUAAUUAGUCUGCAUGCCGCCGGGCGCCAUGCCUGCAGGUCGACUCUAGAAAACAUG”, the binding signal with PUM1 PUF domain R3-CRC is 2.22 log2 enrichment (interaction score).

For “GGCUAGAACUAGUGGAUCCCCCGGCGCCCGGCGGCUCGAGCCCGGGUAAGUGUAAGUAGUCUGCAUGCCGCCGGGCGCCAUGCCUGCAGGUCGACUCUAGAAAACAUG”, the binding signal in the assay with PUM1 PUF domain R3-CRC was 2.62 log2 enrichment (interaction score).

Consider “GGCUAGAACUAGUGGAUCCCCCGGCGCCCGGCGGCUCGAGCCCGGGUAAGUGUAUAUAGUCUGCAUGCCGCCGGGCGCCAUGCCUGCAGGUCGACUCUAGAAAACAUG”, for which the binding signal in the assay with PUM1 PUF domain R4-VPS was 2.93 log2 enrichment (interaction score); with PUM1 PUF domain R4-SNS, 2.15 log2 enrichment (interaction score); in the assay with PUM1 PUF domain R4-VCA, 2.82 log2 enrichment (interaction score).

Take “GGCUAGAACUAGUGGAUCCCCCGGCGCCCGGCGGCUCGAGCCCGGGUAAGUGUGAAUAGUCUGCAUGCCGCCGGGCGCCAUGCCUGCAGGUCGACUCUAGAAAACAUG”: in the assay with PUM1 PUF domain R5-KHI, the binding signal is 4.47 log2 enrichment (interaction score).

On to “GGCUAGAACUAGUGGAUCCCCCGGCGCCCGGCGGCUCGAGCCCGGGUAAGUGUAAAUAGUCUGCAUGCCGCCGGGCGCCAUGCCUGCAGGUCGACUCUAGAAAACAUG”, for which the binding signal in the assay with PUM1 PUF domain R3-CRC is 2.51 log2 enrichment (interaction score); with PUM1 PUF domain R4-VPS, 1.66 log2 enrichment (interaction score); with PUM1 PUF domain R8-NWR it was 2.23 log2 enrichment (interaction score); with PUM1 PUF domain R6-LWK, 5.88 log2 enrichment (interaction score); in the assay with PUM1 PUF domain R6-VWS it was 2.66 log2 enrichment (interaction score); with PUM1 PUF domain R4-SNS it was 2.68 log2 enrichment (interaction score).

Turning to “GGCUAGAACUAGUGGAUCCCCCGGCGCCCGGCGGCUCGAGCCCGGGUAAGUGUCAAUAGUCUGCAUGCCGCCGGGCGCCAUGCCUGCAGGUCGACUCUAGAAAACAUG”, the binding signal in the assay with PUM1 PUF domain R5-NAR is 4.29 log2 enrichment (interaction score); with PUM1 PUF domain R5-KTC, 4.69 log2 enrichment (interaction score).

“GGCUAGAACUAGUGGAUCCCCCGGCGCCCGGCGGCUCGAGCCCGGGUAAGUGAAAAUAGUCUGCAUGCCGCCGGGCGCCAUGCCUGCAGGUCGACUCUAGAAAACAUG”: the binding signal in the assay with PUM1 PUF domain R6-VWS is 7.2 log2 enrichment (interaction score).

In the case of “GGCUAGAACUAGUGGAUCCCCCGGCGCCCGGCGGCUCGAGCCCGGGUAAGCGUAAAUAGUCUGCAUGCCGCCGGGCGCCAUGCCUGCAGGUCGACUCUAGAAAACAUG”, in the assay with PUM1 PUF domain R8-NWR, the binding signal was 3.79 log2 enrichment (interaction score).

Take “GGCUAGAACUAGUGGAUCCCCCGGCGCCCGGCGGCUCGAGCCCGGGUAAGUGUACAUAGUCUGCAUGCCGCCGGGCGCCAUGCCUGCAGGUCGACUCUAGAAAACAUG”: the binding signal is 2.28 log2 enrichment (interaction score) with PUM1 PUF domain R4-VPS and 0.99 log2 enrichment (interaction score) with PUM1 PUF domain R4-SNS.
